Experimental data reported in PubChem BioAssay.
The source made the active and inactive calls.

Assays:
Albumin (Bos taurus) = Albumin (Bos taurus) (UniProt P02769); assay: bovine serum albumin binders on microarray, profiling panel, artefact control for SMM control protein annotation, biochemical, small-molecule microarray, Alexa647 label, 635/667 nm fluorescence (AID 1118); conditions: BSA-A647 binding, fluorescence 635 nm, higher = more signal;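 note: score merges 667 nm emission intensity and signal-to-noise per printed compound spot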
[1] = small-molecule microarray binders of probe aXIP, primary screen, biochemical, NeuroSMM set, 635/667 nm fluorescence (AID 1119); conditions: higher = more signal, called active from +8 up or from −8 down;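 note: probe is the protein aXip251-270 applied at 1 µg/mL to compound-printed slides; binding of probe to printed compounds measured as 667 nm fluorescence plus signal to noise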
[2] = small-molecule binders of probe aNOTCH3, primary screen, biochemical, small-molecule microarray, 635/667 nm fluorescence (AID 1120); conditions: higher = more signal;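 note: probe is a biotin-tagged antibody raised against NOTCH3 rather than NOTCH3 protein; score merges spot fluorescence near 667 nm with spot signal to noise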
[3] = small-molecule binders of probe aNOTCH2, primary screen, biochemical, small-molecule microarray, 635/667 nm fluorescence (AID 1121); conditions: higher = more signal;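 note: score merges feature fluorescence read at 667 nm with its signal to noise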
[4] = biological target: Carbonic anhydrase 2 (Homo sapiens) (UniProt P00918); assay: CAII small-molecule binders, profiling panel, biochemical, small-molecule microarray, Alexa647-labelled CAII (AID 1122); conditions: CAII-A647 binding fluorescence, higher = more signal
[5] = COS7 lysate on small-molecule microarray, probe aHis, 635 nm (AID 1123); conditions: COS7 cell lysate, fluorescence, higher = more signal;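 note: z-score combines 667nm fluorescence intensity with signal-to-noise per printed compound spot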
[6] = compound binding in COS7 lysate, probe aLAP1, primary screen, cell lysate, small-molecule microarray (AID 1124); conditions: probe aLAP1, fluorescence, higher = more signal;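 note: lysate comes from COS7 cells expressing LAP1 and is applied at 0.3 µg/mL; score merges spot fluorescence near 667 nm with signal-to-noise over triplicate slides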
Sam68 (KHDRBS1) = assay: Sam68 small-molecule binders, primary screen, biochemical, small-molecule microarray, 635 nm fluorescence (AID 1125); conditions: small-molecule microarray binding, higher = more signal;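 note: score merges 667 nm channel intensity with signal to noise over triplicate slides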
[7] = tested on: Chordin-like protein 2 (CHRDL2); assay: CHRDL2 small-molecule binders, primary screen, biochemical, small-molecule microarray, 635 nm fluorescence (AID 1126); conditions: small-molecule microarray binding, fluorescence 635 nm; higher = more signal;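 note: printed compound slides probed with Chrdl2 protein at 4 µg/mL for 1 h at 4 C; score merges 667 nm emission intensity with signal to noise over three replicate slides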
[8] = biological target: Concanavalin-A (Canavalia ensiformis) (UniProt P02866); assay: ConA small-molecule binders, primary screen, artefact control for SMM control protein annotation, biochemical, small-molecule microarray, Alexa647 label, 635 nm (AID 1127); conditions: ConA-A647 binding fluorescence, higher = more signal;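 note: z combines 667 nm emission intensity with signal-to-noise across three replicate slides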
[9] = anti-His antibody binders, primary screen, artefact control for SMM control protein annotation, biochemical, small-molecule microarray, 635 nm fluorescence (AID 1128); conditions: anti-His Alexa647 antibody binding, higher = more signal;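 note: score merges feature fluorescence with signal-to-noise for each printed compound spot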
[10] = tested on: Human papillomavirus type 1a E7 protein (residues 1-88); assay: HPV1a E7 small-molecule binders, primary screen, biochemical, small-molecule microarray, residues 1-88, 635 nm (AID 1129); conditions: small-molecule microarray binding, fluorescence 635 nm; higher = more signal
[11] = biological target: Focal adhesion kinase 1 (Homo sapiens) (UniProt Q05397); assay: small-molecule microarray binders of FAK, primary screen, biochemical, 635/667 nm fluorescence, BSA, DTT (AID 1130); conditions: PTK2 binding, 635 nm fluorescence, higher = more signal;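 note: composite of spot emission at 667 nm and signal to noise over triplicate slides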
[12] = tested on: Fibrinogen (Alexa647-labelled); assay: fibrinogen binders on compound microarrays, profiling panel, artefact control for SMM control-protein annotation, biochemical, small-molecule microarray, 635/667 nm fluorescence (AID 1131); conditions: fibrinogen-A647 binding fluorescence, higher = more signal;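 note: z-score merges 667 nm fluorescence with per-spot signal-to-noise over triplicate slides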
[13] = biological target: Follistatin (Homo sapiens) (UniProt P19883); assay: follistatin binders on small-molecule microarrays, primary screen, biochemical, small-molecule microarray, 635/667 nm fluorescence (AID 1132); conditions: FST binding, 635 nm fluorescence, higher = more signal
[14] = biological target: Fibroblast growth factor 2 (Homo sapiens) (UniProt P09038); assay: FGF2 binders on small-molecule microarrays, primary screen, biochemical, small-molecule microarray, 635/667 nm fluorescence (AID 1133); conditions: small-molecule microarray binding, FGF2, fluorescence 635/667; higher = more signal
[15] = mitochondrial membrane potential change in A549 cells, profiling panel, cell-based, JC-1 fluorescence, basal, 24 h, 100 nL (AID 1138); conditions: higher = more signal;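 note: A549 lung adenocarcinoma cells under basal conditions with no added stimulus; test concentration not given here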
Lefty1 = Lefty1 binders on small-molecule microarrays, primary screen, biochemical, small-molecule microarray, 635/667 nm fluorescence (AID 1139); conditions: small-molecule microarray binding, fluorescence 635/667; higher = more signal
[16] = tested on: wheat germ agglutinin (Triticum aestivum), Alexa647-labelled; assay: wheat germ agglutinin binders on compound microarrays, profiling panel, artefact control for SMM control-protein annotation, biochemical, small-molecule microarray, 635/667 nm fluorescence (AID 1140); conditions: WGA-A647 binding, 635 nm fluorescence, higher = more signal;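 note: score merges 667 nm feature emission with signal to noise over triplicate slides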
[17] = biological target: Luciferin 4-monooxygenase (Photinus pyralis) (UniProt P08659); assay: firefly luciferase enzyme inhibitors, primary screen, biochemical, luminescence, purified enzyme, 2006 set (AID 1141); conditions: SteadyGlo luminescence, 30 min, higher = more signal, called active from +8 up or from −8 down;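 note: cell-free assay with purified firefly luciferase at 100 ng per well in PBS; test concentration not given here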
Chain of Luciferin 4-monooxygenase (Photinus pyralis) (P08659 whole entry, looked up): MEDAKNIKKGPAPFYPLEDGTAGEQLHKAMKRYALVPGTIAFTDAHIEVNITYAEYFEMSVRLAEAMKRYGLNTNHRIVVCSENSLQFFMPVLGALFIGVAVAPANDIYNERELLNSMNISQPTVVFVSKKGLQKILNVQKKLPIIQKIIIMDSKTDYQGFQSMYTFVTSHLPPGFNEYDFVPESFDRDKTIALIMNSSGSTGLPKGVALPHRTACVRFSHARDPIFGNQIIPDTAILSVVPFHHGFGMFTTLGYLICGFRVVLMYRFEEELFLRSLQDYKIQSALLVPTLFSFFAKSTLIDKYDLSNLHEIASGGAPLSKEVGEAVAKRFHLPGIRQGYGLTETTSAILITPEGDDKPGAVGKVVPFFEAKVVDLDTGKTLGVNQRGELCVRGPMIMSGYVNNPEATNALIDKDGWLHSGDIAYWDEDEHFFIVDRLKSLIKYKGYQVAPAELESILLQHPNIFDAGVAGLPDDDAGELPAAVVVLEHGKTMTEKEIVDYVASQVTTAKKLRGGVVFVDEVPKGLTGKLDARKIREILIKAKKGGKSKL

Chain of Albumin (Bos taurus) (P02769 whole entry, looked up): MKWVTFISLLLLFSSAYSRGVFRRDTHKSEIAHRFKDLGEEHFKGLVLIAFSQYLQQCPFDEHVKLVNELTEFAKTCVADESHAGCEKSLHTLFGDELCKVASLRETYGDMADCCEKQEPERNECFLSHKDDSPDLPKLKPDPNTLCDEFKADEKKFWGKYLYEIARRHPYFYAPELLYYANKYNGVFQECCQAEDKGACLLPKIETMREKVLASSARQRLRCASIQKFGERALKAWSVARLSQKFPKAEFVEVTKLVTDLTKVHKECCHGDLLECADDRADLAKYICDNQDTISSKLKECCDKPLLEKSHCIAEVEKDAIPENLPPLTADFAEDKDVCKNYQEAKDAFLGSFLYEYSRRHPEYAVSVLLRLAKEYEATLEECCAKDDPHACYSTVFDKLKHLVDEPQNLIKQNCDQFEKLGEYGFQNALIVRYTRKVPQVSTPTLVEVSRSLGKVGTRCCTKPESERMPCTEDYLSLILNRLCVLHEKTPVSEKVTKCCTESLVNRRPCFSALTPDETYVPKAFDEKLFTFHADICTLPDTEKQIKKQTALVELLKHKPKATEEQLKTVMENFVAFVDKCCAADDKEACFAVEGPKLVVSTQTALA
Chain of Concanavalin-A (Canavalia ensiformis) (P02866 whole entry, looked up): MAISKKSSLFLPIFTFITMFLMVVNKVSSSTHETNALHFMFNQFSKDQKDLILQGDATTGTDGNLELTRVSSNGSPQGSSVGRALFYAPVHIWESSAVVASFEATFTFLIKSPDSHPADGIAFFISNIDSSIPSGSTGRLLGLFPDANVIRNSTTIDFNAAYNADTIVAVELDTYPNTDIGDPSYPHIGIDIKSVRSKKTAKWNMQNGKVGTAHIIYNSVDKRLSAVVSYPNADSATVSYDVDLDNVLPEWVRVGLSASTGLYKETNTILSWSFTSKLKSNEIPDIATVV
Chain of Follistatin (Homo sapiens) (P19883 whole entry, looked up): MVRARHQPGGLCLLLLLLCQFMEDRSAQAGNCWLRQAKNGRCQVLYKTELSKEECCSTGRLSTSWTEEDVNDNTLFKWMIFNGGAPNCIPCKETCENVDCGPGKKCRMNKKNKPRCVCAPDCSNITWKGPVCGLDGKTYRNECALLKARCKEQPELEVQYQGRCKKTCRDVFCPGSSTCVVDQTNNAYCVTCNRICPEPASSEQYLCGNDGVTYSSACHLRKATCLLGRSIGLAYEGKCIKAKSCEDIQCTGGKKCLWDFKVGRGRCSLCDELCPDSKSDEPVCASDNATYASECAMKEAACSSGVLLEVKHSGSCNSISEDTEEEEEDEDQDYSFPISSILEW
Chain of Focal adhesion kinase 1 (Homo sapiens) (Q05397 whole entry, looked up): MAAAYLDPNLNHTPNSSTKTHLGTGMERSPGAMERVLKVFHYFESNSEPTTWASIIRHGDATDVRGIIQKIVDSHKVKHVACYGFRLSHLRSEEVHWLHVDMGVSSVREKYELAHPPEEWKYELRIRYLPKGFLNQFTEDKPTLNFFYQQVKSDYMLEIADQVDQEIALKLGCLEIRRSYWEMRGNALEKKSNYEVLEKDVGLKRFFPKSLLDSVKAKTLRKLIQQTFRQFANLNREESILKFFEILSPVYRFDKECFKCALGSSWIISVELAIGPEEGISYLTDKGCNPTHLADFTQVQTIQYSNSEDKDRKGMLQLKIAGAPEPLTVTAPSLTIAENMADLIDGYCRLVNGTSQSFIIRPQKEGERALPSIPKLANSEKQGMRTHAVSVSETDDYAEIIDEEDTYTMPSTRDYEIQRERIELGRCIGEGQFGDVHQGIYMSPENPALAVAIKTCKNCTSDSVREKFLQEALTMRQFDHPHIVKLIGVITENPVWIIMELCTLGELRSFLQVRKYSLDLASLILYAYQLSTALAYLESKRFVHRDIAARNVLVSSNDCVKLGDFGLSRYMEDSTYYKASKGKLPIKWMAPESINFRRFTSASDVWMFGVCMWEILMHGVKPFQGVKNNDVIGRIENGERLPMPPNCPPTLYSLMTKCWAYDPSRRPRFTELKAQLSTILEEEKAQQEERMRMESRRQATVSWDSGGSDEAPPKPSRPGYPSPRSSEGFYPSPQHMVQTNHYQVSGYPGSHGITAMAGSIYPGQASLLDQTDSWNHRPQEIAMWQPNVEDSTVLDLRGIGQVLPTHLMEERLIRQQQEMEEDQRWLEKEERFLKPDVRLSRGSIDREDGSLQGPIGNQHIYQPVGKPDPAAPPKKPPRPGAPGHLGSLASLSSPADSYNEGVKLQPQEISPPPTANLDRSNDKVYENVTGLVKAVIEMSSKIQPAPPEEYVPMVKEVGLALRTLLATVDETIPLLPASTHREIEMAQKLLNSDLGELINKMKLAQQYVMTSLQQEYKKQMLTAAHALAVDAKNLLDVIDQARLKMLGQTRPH
Chain of Fibroblast growth factor 2 (Homo sapiens) (P09038 whole entry, looked up): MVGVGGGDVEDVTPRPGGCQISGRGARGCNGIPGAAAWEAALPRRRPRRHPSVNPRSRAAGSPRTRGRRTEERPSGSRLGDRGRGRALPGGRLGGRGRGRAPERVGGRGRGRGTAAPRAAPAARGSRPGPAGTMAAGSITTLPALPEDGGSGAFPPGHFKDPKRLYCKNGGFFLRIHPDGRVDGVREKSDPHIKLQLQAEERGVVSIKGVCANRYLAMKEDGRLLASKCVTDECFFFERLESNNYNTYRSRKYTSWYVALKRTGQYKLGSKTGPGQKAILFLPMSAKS

Row | SMILES | composite z-score (Albumin (Bos taurus)) | composite Z-score [1] | composite z-score [2] | composite z-score [3] | composite z-score [4] | composite z-score [5] | composite z-score [6] | composite z-score (Sam68 (KHDRBS1)) | composite z-score [7] | composite z-score [8] | composite z-score [9] | composite z-score [10] | composite z-score [11] | composite z-score [12] | composite z-score [13] | composite z-score [14] | z-score [15] | composite z-score (Lefty1) | composite z-score [16] | z-score [17]
1 | CON=C(C)CCC(=O)OC[C@H]1O[C@H](c2ccccc2)C=C[C@@H]1Oc1ccc(OC)cc1 | 0.443 | -0.222 (inactive) | -0.0687 | -0.146 | -0.185 | -0.0845 | 0.2 | -0.209 | 0.406 | 0.0078 | 1.25 | -0.623 | -0.0144 | -0.45 | 0.252 | 0.48 | 0.472 | 0.415 | -0.551 | 0.236 (inactive)
2 | CC(CCN1CCc2nc(-c3ccccc3)c(-c3ccccc3)cc2C1)=NOC[C@@H](O)COCc1ccco1 | 0.148 | 0.0366 (inactive) | 0.062 | -0.153 | 0.0111 | 0.197 | -0.202 | 1.08 | 1.03 | 0.501 | 0.567 | 0.697 | 0.475 | 0.19 | 1.15 | 0.496 | 2 | 1.03 | 0.679 | -1.46 (inactive)
3 | CC(C)CON=C1C[C@@H](O)[C@@H](O)[C@@H]2[C@@H]3C(=O)N(C(C)(C)C)C(=O)[C@@H]3CC[C@H]12 | -0.135 | 0.3 (inactive) | 0.0039 | -0.124 | 0.11 | 1.36 | 0.057 | 1.01 | 0.297 | -1.23 | 1.15 | -0.264 | -0.0405 | 0.0972 | -0.924 | -0.546 | -0.125 | -0.52 | -0.0283 | 0.473 (inactive)
4 | Cc1ccc(S(=O)(=O)OC[C@H]2CN3[C@H](c4ccc(Br)cc4)[C@@H](C)CC[C@H]3C(=O)O2)cc1 | 0.122 | -0.446 (inactive) | -0.0918 | -0.147 | 0.366 | 0.393 | 0.0759 | 0.893 | 0.0388 | 0.818 | 0.924 | 0.269 | 0.0817 | 0.596 | 1.1 | 1.45 | 1.78 | 0.198 | 0.11 | -0.849 (inactive)
5 | CO[C@H](C1CCCCC1)[C@H](C)C=CCC(=O)OCCCc1ccccc1 | -0.553 | 0.349 (inactive) | -0.125 | -0.0751 | -0.3 | -0.856 | -0.133 | -0.53 | 0.562 | -0.394 | 3.29 | -1.15 | 0.114 | -0.938 | 0.351 | 0.541 | -0.00988 | 0.0696 | -0.464 | -1.02 (inactive)
